Consider 24 compounds from PubChem BioAssay AID1645851 (National Center for Advancing Translational Sciences (NCATS), 2021).

Several values for one entry are separate records, joined by “and”; a condition that tells them apart may be missing. Identical values can stand only once. About 1,200 (0.86%) of roughly 140,000 compounds were called active. This is one part of a sample in which actives are shown more often than they occur. Rule as the data show it: active = activity change below about -25%; inactive = the rest. The source holds several records for some structures; these can differ, active in one and inactive in another.
% is scaled to controls: 0 for no effect and ±100 for the full control effect.

For this assay, the target named is Inositol hexakisphosphate kinase 1 (Homo sapiens) (UniProt Q92551). The assay can be described thus: Primary qHTS assay for small molecule inhibitors of Inositol hexaphosphate kinase 1 (IP6K1). Also: series mostly up to about 58 µM. The following applies: ADP-Glo luminescence, 2 h, stronger effect = lower value. A digest of the protocol: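 ADP-Glo luminescence measures ADP made by human IP6K1 during a 2 h RT reaction with ATP/IP6 (mix at 1.3 mM/130 uM); top library doses 57.5 and 19.1 uM final.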
Inositol hexakisphosphate kinase 1 (Homo sapiens), sequence (Q92551 whole entry, looked up): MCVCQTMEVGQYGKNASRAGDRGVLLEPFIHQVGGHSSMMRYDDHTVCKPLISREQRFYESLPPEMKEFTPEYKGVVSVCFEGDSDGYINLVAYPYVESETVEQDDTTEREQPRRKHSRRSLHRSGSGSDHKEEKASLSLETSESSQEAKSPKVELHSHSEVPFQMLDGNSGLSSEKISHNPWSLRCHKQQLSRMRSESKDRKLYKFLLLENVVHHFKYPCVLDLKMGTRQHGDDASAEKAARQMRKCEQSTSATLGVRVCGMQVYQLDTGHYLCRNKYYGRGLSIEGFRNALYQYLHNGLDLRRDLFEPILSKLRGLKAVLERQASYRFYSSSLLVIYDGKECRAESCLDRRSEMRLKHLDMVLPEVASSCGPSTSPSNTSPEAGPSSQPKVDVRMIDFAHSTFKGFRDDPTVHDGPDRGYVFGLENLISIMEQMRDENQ
As to `O=C(Nc1cccc(-c2nc3ccccc3o2)c1)c1cccc(Br)c1`, the activity change is 18.7% (inactive).
In the case of `O=C(C1CCN(Cc2ccccc2-c2ccccc2F)CC1)N1CCC(c2ccccc2)CC1` it was 20.1% (inactive); in that of `CCOc1cccc(CC(=O)N2CCc3c([nH]c4ccccc34)C2c2ccc(F)cc2)c1OCC` (centres undefined), 2.13% (inactive); in that of `N#Cc1ccc(C(=O)Nc2ccc([C@H]3OCC(=O)N(Cc4cccnc4)[C@@H]3CO)cc2)cc1`, -3.68% (inactive).
For `Cc1cc(Cl)ccc1OCC(=O)N1CCc2n[nH]c(=O)n2CC1`, the activity change was -14.4% (inactive).
As to `COc1ccc(-c2cc(C(=O)NCC(F)(F)F)c3c(C4CCCN4)nn(C)c3n2)cc1` (centres undefined), the activity change is -2.22% (inactive).
In the case of `CN(C)C(=O)c1ccc2oc(-c3ccnc(Cl)c3)nc2c1` it was -35.6% (active).
Next, `CCNC(=O)CCc1c(CC)nn(-c2ccc(F)cc2)c1Oc1ccccc1`: 1.63% (inactive); `C(=C\c1ccccc1)/CN1CCN(c2ncncn2)CC1`: -5.21% (inactive).
`COC(=O)NC1CCCN(c2ccc3nnc(-c4ccccc4)n3n2)C1` (centres undefined): the activity change is -6.13% (inactive).
On to `CC(=O)c1cc(CC(=O)NCc2cc(F)c(F)cc2F)cs1`, for which the activity change was -1.78% (inactive).
Next, `C=CCCC(=O)N1CCC2(CCCN(Cc3cccc(F)c3F)C2=O)C1` (centres undefined): -2.13% (inactive); `Cc1ccccc1CC(=O)N1CCCC(n2cc(-c3nc(-c4ccccc4)no3)nn2)C1` (centres undefined): 9.4% (inactive).
Next, `Cc1ccc(-c2onc(C)c2C)cc1S(=O)(=O)Nc1ccccn1`: -25.5% (active); `CN(C)C[C@@H]1CN(c2ccncn2)C[C@H]1NC(=O)c1cc(C2CC2)[nH]n1`: 3.23% (inactive); `CN(CC1CCN(CCc2cccc(F)c2)CC1)C(=O)c1cn2cccnc2n1`: 28.9% (inactive).
Turning to `CCn1nc(CNC(=O)C2CCC(=O)N(C3CCCC3)C2)c2ccccc21` (centres undefined), the activity change was -2.6% (inactive).
As for `CCOc1ccccc1NC(=O)C1CCCN(S(=O)(=O)c2cn(C)cn2)C1` (centres undefined), the activity change was -25.5% (active).
Take `CN(C)c1ccc(CN2CCC(N3Cc4ccccc4C3=O)CC2)cc1`: the activity change is -12.5% (inactive).
In the case of `COc1ccc(-c2nc3ccncc3[nH]2)cc1` it was -18.1% (inactive) and -33.5% (active); in that of `COC(=O)NC1CCN(Cc2ccc(-c3cc(F)ccc3OC)cc2)C1` (centres undefined), 6.69% (inactive); in that of `c1cc(-c2nc3ccncc3[nH]2)ccn1`, 3.83% (inactive) and 13.8% (inactive).
Turning to `COc1ccc(Cl)cc1-c1ccc2c(c1)C(=O)N1CCN(C(=O)CSC)C[C@@H]1C(=O)N2`, the activity change was -8.89% (inactive).
In the case of `O=C(c1ccc(Cl)cc1)N1CCCC(n2cc(-c3nc(-c4ccccc4)no3)nn2)C1` (centres undefined) it was 5.18% (inactive).
